# According to PubChem BioAssay AID784 (The Scripps Research Institute Molecular Screening Center, 2007):
# Screen size: about 30,000 compounds; about 130 (0.43%) were called active. What follows is part of a selection rich in actives, with near analogues and random picks from the rest. Unmarked numbers belong to inactive results. Cut-off read from the data, not from the text of the source: active = activation above about 65%; inactive = the rest.
# Target: Lysosomal acid glucosylceramidase (Homo sapiens) (UniProt P04062)
# Sequence (P04062 whole entry L483P): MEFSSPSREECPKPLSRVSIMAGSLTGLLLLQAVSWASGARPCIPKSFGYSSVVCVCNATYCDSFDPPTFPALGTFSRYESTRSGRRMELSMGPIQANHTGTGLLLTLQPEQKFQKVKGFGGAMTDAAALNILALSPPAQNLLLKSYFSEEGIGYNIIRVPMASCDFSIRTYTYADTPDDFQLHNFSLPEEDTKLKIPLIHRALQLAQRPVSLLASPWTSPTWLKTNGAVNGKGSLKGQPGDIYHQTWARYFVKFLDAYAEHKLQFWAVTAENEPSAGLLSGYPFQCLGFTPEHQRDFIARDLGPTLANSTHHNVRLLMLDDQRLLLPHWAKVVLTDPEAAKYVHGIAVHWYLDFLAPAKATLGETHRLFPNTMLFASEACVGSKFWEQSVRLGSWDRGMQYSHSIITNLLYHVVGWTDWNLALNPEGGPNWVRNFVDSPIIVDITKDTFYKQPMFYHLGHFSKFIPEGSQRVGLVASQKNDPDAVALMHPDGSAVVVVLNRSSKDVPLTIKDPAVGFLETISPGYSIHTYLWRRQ
# Assay: GBA activity enhancers in patient fibroblasts, primary screen, cell-based (AID 784);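 note: 0% = vehicle wells and 100% = positive control wells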
# Conditions: L444P Gaucher fibroblasts, 4-MU-glucoside fluorescence, 3 days; at 10 µM; active compounds read high
row,SMILES,activation
1,COc1ccc(S(=O)(=O)N(CCCN2CCCC2=O)Cc2cc3c(C)ccc(C)c3[nH]c2=O)cc1,-24.5%
2,CCn1c(SCC(=O)NCC2CCCO2)nc2cc(S(=O)(=O)N3CCCCC3)ccc21 (configuration not stated),-14.9%
3,O=C(Nc1ccc2c(c1)OCCO2)C1CCCN(c2ncccn2)C1 (configuration not stated),-35.2%
4,Cn1cccc1C(=O)NC(=O)COC(=O)Cc1coc2ccc3ccccc3c12,-54.5%
5,COc1ccccc1Nc1ncnc2c1oc1ccccc12,-53.1%
6,CC(C)(C)c1nc(NCC2CCCO2)c2nnn(Cc3ccccc3)c2n1 (configuration not stated),-23.9%
7,Cc1ccc(C(=O)NC2CC(C)(C)NC(C)(C)C2)c(C)c1,-52.5%
8,NC(=NC(=O)c1ccccc1)C1=C(O)CCC1=O,0%
9,Cc1ccc(C(=O)CSc2nc3ccccc3c(=O)n2N)o1,-3.06%
10,CCc1c(C)nc2ncnn2c1N1CCC(C(=O)NCc2ccc3c(c2)OCO3)CC1,9.86%
11,O=[n+]1c2c(n([O-])c3cc(Br)ccc31)CCC2,30.8%
12,CCC(=O)Nc1nc(OC)cc(OC)n1,-18.3%
13,Nn1c(SCC(=O)NC(=O)NC2CCCC2)nnc1-c1ccccc1F,2.97%
14,COc1ccc(C(=O)Cn2nnc(-c3ccc(N4CCOCC4)cc3)n2)cc1OC,-17.5%
15,Cc1ccc(NC(=O)CS(=O)CC(=O)N(c2ccccc2)C(C)C(=O)NC2CCCC2)cc1 (configuration not stated),0.43%
16,CC(=O)Nc1cccc(NC(=O)c2c(-c3ccccc3)noc2C)c1,-9.69%
17,Cc1ccc(S(=O)(=O)N(C)CC(=O)N2CCc3ccccc32)cc1,0.44%
18,CC(Cc1cccs1)NC(=O)NC1CCCCC1 (configuration not stated),-0.56%
19,CCOc1ncccc1C(=O)OCc1cn2cc(Cl)ccc2n1,2.09%
20,CCC(c1nnnn1Cc1ccccc1)N(Cc1cc2cc(OC)ccc2[nH]c1=O)CC1CCCO1 (configuration not stated),-25.6%
21,CCCc1nc(SCC(=O)Nc2ccccc2OC)c2c(=O)n(C)c(=O)n(C)c2n1,-10.4%
22,CCOC(=O)C1CCCN(C(=O)c2cncc(Br)c2)C1 (configuration not stated),-20.7%
23,CC1(c2ccccc2Cl)NC(=O)N(CC(=O)NC(=O)NCc2ccco2)C1=O (configuration not stated),-9.6%
24,O=C(Nc1ccc2c(c1)nc1n2CCCCC1)c1cc(S(=O)(=O)N2CCOCC2)ccc1Cl,-3.59%

row,SMILES,activation
1,Cc1ccc(-c2noc(CCC(N)=O)n2)cc1,1.93%
2,CCOc1ccc(N2C(=O)CC(N(O)c3ccccc3)C2=O)cc1 (configuration not stated),20.8%
3,CC1Cc2ccccc2N1C(=O)Cn1cnc2ccccc2c1=O (configuration not stated),-14.5%
4,O=P(O)(CP(=O)(c1ccccc1)c1ccccc1)c1ccccc1,-3.68%
5,COCCCNC(=O)c1c(F)c(F)c(F)c(F)c1F,-31.9%
6,O=C(CSc1nnc(-c2cccs2)n1-c1ccccc1)N1CCN(C(=O)c2ccco2)CC1,-13.7%
7,CC1(C)SC2c3ccccc3C(=O)N2[C@@H]1C(=O)NCc1ccco1 (some centres not stated),-2.64%
8,Cc1nc(SC(C)C)[nH]c(=O)c1Cc1ccccc1,1.07%
9,CC(=O)Cc1nsc(NC(=O)c2csc3c2CCCC3)n1,-9.06%
10,COc1ccccc1N1CCN(C(=O)CSc2nnc(-c3ccoc3C)o2)CC1,7.59%
11,COc1ccc(CCN=C2SCC(=O)N2C)cc1OC,-11.5%
12,Cc1ccc(S(=O)(=O)NCC(=O)OCC(=O)N2CCc3ccccc32)cc1,-6.72%
13,O=C(O)Cc1ccc(NC(=O)c2cccs2)cc1,-9.31%
14,Cc1cc(OCCN2CCCC2)ccc1C(C)C,-12.4%
15,CC(=NCc1ccco1)C1=C(O)c2ccccc2C1=O,-41.5%
16,CC(=O)N1CCN(C(=O)c2cccc(S(=O)(=O)Nc3ccc(C)cc3)c2)CC1,5.73%
17,O=C(Cn1nnc(-c2ccccc2)n1)NCc1ccccc1,-40%
18,CC12C(=O)N(n3cnnc3)C(=O)C1C1C=CC2C1 (configuration not stated),-8.37%
19,COC(=O)[C@@H](NC(=O)NCc1cccc(OC)c1)C(C)C,-5.38%
20,COCCn1nnnc1CN1CCC(NC(=O)Nc2cccc(OC)c2)CC1,2.44%
21,COc1ccccc1N1CCN(C(=O)Cn2nnc(-c3cccs3)n2)CC1,-45%
22,CC1CC(c2ccccc2)n2nc(NC(=O)c3cccs3)nc2N1 (configuration not stated),-23.6%
23,Cn1c(=O)c2c(nc(CN3CCOCC3)n2Cc2ccccc2)n(C)c1=O,-2.48%
